Experiments:
Assay in all cases: DAPPL (digital affinity profiling via proximity ligation, sequencing); 10 mM Tris-HCl pH 7.5, 50 mM NaCl, 1 mM DTT, 4% glycerol, room temperature, 30 min; GST-TFs on glutathione beads, 16-mer random dsDNA library, 0.1% formaldehyde crosslink after washing; high values mean tight binding
Conditions in all cases: protein: recombinant; tags: N-terminal GST; dsDNA, one strand shown
ERF = molecular target: T1, ERF (Homo sapiens, UniProt P50548 1-548)
T1 sequence: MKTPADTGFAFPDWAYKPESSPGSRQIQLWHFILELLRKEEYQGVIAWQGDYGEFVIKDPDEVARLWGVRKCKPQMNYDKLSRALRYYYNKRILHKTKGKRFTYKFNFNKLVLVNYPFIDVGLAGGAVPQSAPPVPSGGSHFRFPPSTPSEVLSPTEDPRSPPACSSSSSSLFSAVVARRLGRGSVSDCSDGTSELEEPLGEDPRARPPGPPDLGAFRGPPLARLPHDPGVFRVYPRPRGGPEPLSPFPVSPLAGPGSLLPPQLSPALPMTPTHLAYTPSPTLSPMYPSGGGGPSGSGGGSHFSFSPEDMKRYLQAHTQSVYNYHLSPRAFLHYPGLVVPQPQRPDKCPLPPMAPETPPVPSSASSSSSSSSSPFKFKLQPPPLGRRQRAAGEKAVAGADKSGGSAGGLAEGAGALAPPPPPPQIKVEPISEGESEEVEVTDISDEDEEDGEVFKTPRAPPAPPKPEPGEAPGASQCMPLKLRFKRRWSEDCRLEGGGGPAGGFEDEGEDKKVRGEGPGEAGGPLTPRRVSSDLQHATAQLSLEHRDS
In short: (§1)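 Binding signal is each hexamer's read frequency for a factor divided by its frequency in the tag-only sample. The factors were GST-fused human transcription factors from yeast, captured on glutathione beads, DNA-barcoded and pooled with that sample. Pools were incubated with 200 nmole of a random double-stranded 16-mer DNA library in Tris/NaCl/DTT/glycerol buffer at room temperature for 30 min, then washed, crosslinked with 0.1% formaldehyde, proximity-ligated with BsaI/T4 ligase (1 h, 37 °C), PCR-amplified and sequenced on an Illumina NextSeq500.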

ETV3L = molecular target: T2, ETV3L (Homo sapiens, UniProt Q6ZN32 1-361)
T2 sequence: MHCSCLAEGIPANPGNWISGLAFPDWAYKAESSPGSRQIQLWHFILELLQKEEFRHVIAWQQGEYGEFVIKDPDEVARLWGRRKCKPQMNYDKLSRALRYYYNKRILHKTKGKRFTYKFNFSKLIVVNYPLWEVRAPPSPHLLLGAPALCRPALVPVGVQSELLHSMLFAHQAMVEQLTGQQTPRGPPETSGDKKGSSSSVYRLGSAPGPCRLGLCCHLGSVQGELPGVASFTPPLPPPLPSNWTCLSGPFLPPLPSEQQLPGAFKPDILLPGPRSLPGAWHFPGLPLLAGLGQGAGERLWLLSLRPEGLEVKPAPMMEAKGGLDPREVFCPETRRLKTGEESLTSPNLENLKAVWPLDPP
In short: as §1

ETS2 = molecular target: T3, ETS2 (Homo sapiens, UniProt P15036 1-469)
T3 sequence: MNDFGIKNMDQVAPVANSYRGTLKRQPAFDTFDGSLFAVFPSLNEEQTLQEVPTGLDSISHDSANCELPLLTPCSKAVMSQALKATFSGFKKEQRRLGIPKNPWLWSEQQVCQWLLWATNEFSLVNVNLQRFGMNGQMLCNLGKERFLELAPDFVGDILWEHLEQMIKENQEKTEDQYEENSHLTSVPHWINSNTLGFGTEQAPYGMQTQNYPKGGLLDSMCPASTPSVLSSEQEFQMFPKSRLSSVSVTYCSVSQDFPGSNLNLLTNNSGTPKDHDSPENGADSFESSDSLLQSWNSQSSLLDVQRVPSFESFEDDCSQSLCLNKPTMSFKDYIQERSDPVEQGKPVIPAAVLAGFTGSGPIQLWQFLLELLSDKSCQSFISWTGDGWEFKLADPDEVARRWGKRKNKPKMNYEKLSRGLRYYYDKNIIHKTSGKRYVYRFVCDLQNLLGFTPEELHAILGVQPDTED
In short: as §1

SPDEF = molecular target: T4, SPDEF (Homo sapiens, UniProt O95238 1-335)
T4 sequence: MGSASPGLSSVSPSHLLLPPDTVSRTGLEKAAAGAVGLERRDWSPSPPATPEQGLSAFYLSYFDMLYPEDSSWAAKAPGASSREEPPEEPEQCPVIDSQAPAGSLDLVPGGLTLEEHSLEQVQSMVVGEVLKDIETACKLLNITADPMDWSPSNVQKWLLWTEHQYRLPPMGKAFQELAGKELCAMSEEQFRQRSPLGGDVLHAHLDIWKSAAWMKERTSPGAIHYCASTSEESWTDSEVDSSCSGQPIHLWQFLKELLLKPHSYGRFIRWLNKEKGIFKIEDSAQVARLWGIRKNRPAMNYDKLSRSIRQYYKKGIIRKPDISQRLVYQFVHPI
In short: as §1

ETV7 = molecular target: T5, ETV7 (Homo sapiens, UniProt Q9Y603 1-341)
T5 sequence: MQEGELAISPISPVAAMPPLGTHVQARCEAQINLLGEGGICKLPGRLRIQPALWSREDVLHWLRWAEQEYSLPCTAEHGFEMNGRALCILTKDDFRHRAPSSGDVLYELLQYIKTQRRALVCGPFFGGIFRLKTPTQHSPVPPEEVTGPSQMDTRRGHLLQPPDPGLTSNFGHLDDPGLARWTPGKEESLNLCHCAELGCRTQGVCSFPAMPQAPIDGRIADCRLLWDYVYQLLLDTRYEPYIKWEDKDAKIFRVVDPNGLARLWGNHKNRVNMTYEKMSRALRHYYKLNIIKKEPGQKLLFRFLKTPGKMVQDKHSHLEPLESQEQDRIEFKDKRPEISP
In short: as §1

ELF5 = molecular target: T6, ELF5 (Homo sapiens, UniProt Q9UKW6-2 1-255)
T6 sequence: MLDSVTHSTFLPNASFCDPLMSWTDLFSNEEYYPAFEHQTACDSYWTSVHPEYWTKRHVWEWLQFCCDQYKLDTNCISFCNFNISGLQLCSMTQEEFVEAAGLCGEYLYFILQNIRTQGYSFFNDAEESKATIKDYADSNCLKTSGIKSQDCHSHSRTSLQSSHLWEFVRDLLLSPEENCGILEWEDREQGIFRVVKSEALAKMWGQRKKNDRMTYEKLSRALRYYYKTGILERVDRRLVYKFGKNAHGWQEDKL
In short: as §1

ETV3 = molecular target: T7, ETV3 (Homo sapiens, UniProt P41162-2 1-143)
T7 sequence: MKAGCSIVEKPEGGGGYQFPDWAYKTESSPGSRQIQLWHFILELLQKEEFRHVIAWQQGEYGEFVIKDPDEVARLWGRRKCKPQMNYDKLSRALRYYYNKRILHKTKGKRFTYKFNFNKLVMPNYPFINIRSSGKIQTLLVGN
In short: as §1

ETV6 = ETV6 (Homo sapiens, UniProt P41212 1-452)
Chain of ETV6 (P41212 whole entry): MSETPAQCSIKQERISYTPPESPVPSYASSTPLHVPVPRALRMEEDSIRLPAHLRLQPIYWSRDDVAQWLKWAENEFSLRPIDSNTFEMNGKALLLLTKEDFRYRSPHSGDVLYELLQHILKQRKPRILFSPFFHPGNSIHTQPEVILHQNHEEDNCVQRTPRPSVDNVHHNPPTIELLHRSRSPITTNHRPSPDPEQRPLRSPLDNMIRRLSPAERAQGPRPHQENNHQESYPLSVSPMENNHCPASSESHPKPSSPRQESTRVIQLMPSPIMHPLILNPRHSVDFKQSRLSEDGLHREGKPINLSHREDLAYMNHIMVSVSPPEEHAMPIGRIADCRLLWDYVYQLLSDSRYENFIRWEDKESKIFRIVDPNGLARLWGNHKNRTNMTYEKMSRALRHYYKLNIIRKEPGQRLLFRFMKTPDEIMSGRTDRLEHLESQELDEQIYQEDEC
In short: as §1

TATTCA
binding signal (ERF): 1.36 fold enrichment (6-mer frequency, TF over GST control) | binding signal (ETV3L): 1.43 fold enrichment (6-mer frequency, TF over GST control) | binding signal (ETS2): 1.34 fold enrichment (6-mer frequency, TF over GST control) | binding signal (SPDEF): 1.28 fold enrichment (6-mer frequency, TF over GST control) | binding signal (ETV7): 1.23 fold enrichment (6-mer frequency, TF over GST control) | binding signal (ELF5): 1.24 fold enrichment (6-mer frequency, TF over GST control) | binding signal (ETV3): 1.23 fold enrichment (6-mer frequency, TF over GST control) | binding signal (ETV6): 1.3 fold enrichment (6-mer frequency, TF over GST control)

GCCTAA
binding signal (ERF): 1.22 fold enrichment (6-mer frequency, TF over GST control) | binding signal (ETV3L): 1.22 fold enrichment (6-mer frequency, TF over GST control) | binding signal (ETS2): 1.31 fold enrichment (6-mer frequency, TF over GST control) | binding signal (SPDEF): 1.11 fold enrichment (6-mer frequency, TF over GST control) | binding signal (ETV7): 1.19 fold enrichment (6-mer frequency, TF over GST control) | binding signal (ELF5): 1.18 fold enrichment (6-mer frequency, TF over GST control) | binding signal (ETV3): 1.21 fold enrichment (6-mer frequency, TF over GST control) | binding signal (ETV6): 1.13 fold enrichment (6-mer frequency, TF over GST control)

CCGCTC
binding signal (ERF): 1.66 fold enrichment (6-mer frequency, TF over GST control) | binding signal (ETV3L): 1.74 fold enrichment (6-mer frequency, TF over GST control) | binding signal (ETS2): 1.54 fold enrichment (6-mer frequency, TF over GST control) | binding signal (SPDEF): 1.44 fold enrichment (6-mer frequency, TF over GST control) | binding signal (ETV7): 1.42 fold enrichment (6-mer frequency, TF over GST control) | binding signal (ELF5): 1.53 fold enrichment (6-mer frequency, TF over GST control) | binding signal (ETV3): 1.46 fold enrichment (6-mer frequency, TF over GST control) | binding signal (ETV6): 1.32 fold enrichment (6-mer frequency, TF over GST control)

CCTTTT
binding signal (ERF): 1.65 fold enrichment (6-mer frequency, TF over GST control) | binding signal (ETV3L): 1.69 fold enrichment (6-mer frequency, TF over GST control) | binding signal (ETS2): 1.46 fold enrichment (6-mer frequency, TF over GST control) | binding signal (SPDEF): 1.55 fold enrichment (6-mer frequency, TF over GST control) | binding signal (ETV7): 1.53 fold enrichment (6-mer frequency, TF over GST control) | binding signal (ELF5): 1.61 fold enrichment (6-mer frequency, TF over GST control) | binding signal (ETV3): 1.55 fold enrichment (6-mer frequency, TF over GST control) | binding signal (ETV6): 1.67 fold enrichment (6-mer frequency, TF over GST control)

AAGGAT
binding signal (ERF): 1.12 fold enrichment (6-mer frequency, TF over GST control) | binding signal (ETV3L): 1.21 fold enrichment (6-mer frequency, TF over GST control) | binding signal (ETS2): 1.14 fold enrichment (6-mer frequency, TF over GST control) | binding signal (SPDEF): 1.37 fold enrichment (6-mer frequency, TF over GST control) | binding signal (ETV7): 1.05 fold enrichment (6-mer frequency, TF over GST control) | binding signal (ELF5): 1.43 fold enrichment (6-mer frequency, TF over GST control) | binding signal (ETV3): 1.24 fold enrichment (6-mer frequency, TF over GST control) | binding signal (ETV6): 1.21 fold enrichment (6-mer frequency, TF over GST control)

GCTTAC
binding signal (ERF): 1.13 fold enrichment (6-mer frequency, TF over GST control) | binding signal (ETV3L): 1.09 fold enrichment (6-mer frequency, TF over GST control) | binding signal (ETS2): 1.09 fold enrichment (6-mer frequency, TF over GST control) | binding signal (SPDEF): 1.23 fold enrichment (6-mer frequency, TF over GST control) | binding signal (ETV7): 1.03 fold enrichment (6-mer frequency, TF over GST control) | binding signal (ELF5): 1.14 fold enrichment (6-mer frequency, TF over GST control) | binding signal (ETV3): 1.23 fold enrichment (6-mer frequency, TF over GST control) | binding signal (ETV6): 1.03 fold enrichment (6-mer frequency, TF over GST control)

Reference: article PMC7862700, “An all-to-all approach to the identification of sequence-specific readers for epigenetic DNA modifications on cytosine”
